Reference: patent US20150023943, “REF Nuclease for Site-Specific REF-Mediated DNA Cleavage” (Wisconsin Alumni Research Foundation, published 2015)

Molecular target: T1, φW39 ΔN59 Ref (Bacteriophage phi W39)
T1 chain: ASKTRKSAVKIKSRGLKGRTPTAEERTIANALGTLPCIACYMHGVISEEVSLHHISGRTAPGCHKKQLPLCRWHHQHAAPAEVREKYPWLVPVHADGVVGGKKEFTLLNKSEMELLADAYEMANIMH
Assay: FP; Kd value only in FIG. 6C; 15 mM Mg acetate, pH 8.5, 25 C
Settings: tags: expressed from pET21A with NdeI start Met; label: 5'-6FAM; ssDNA
Protocol: Ref proteins at 0.5-10,000 nM were incubated with 2 nM AJM25 71mer ssDNA or AJM25 annealed with AJG52 71mer to make a linear 71 bp dsDNA substrate in 25 mM Tris-acetate (pH 8.5), 3 mM potassium glutamate, 15 mM magnesium acetate, and 5% w/v glycerol at room temperature for 15 minutes. Fluorescence anisotropy (FA) was measured at 25° C., using a Tecan Infinite M1000 instrument with 470-nm excitation and 535-nm emission wavelengths for at least three replicates. The average FA values were plotted with one standard deviation of the mean shown as error. Prism software was used to convert FA values to the percent of DNA bound and apparent dissociation constants were determined using one-site, specific binding with Hill coefficient.

**Q.** For “CAGAAGTAAGTTGGCCGCAGTGTTATCACTCATGGTTATGGCAGCACTGCATAATTCTCTTACTGTCATGC”, which binding signal is on record?
**A.** 40 fold reduction in affinity
